# Assay results as given in PubChem BioAssay (Tox21).
# Values joined by “and” are separate entries in the source; they are usually repeats but may differ in a detail not shown here. Identical values can stand only once. Results filed as inconclusive are left out. Active and inactive are the calls of the source.
# Biological target: Glucocorticoid receptor (Homo sapiens) (UniProt P04150)
# Assay: qHTS assay to identify small molecule agonists of the glucocorticoid receptor (GR) signaling pathway (AID 720691; active = well fitted activation curve with a large enough effect in the signal ratio in the repeat runs, not every such curve was filed as active; the % refers to the signal ratio)
# Settings: GR-bla HeLa, beta-lactamase reporter ratio, 18 h; series mostly up to 62.4 µM; activation: at the top concentration
# Summary of the method: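 Agonist mode in a HeLa line carrying a GRE-controlled beta-lactamase reporter. Compounds act for 18 h at 37 C before a 2 h room-temperature FRET substrate step and fluorescence reading.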
# % is scaled to controls: 0 for no effect and ±100 for the full control effect.
# Sequence of Glucocorticoid receptor (Homo sapiens) (P04150 whole entry, looked up): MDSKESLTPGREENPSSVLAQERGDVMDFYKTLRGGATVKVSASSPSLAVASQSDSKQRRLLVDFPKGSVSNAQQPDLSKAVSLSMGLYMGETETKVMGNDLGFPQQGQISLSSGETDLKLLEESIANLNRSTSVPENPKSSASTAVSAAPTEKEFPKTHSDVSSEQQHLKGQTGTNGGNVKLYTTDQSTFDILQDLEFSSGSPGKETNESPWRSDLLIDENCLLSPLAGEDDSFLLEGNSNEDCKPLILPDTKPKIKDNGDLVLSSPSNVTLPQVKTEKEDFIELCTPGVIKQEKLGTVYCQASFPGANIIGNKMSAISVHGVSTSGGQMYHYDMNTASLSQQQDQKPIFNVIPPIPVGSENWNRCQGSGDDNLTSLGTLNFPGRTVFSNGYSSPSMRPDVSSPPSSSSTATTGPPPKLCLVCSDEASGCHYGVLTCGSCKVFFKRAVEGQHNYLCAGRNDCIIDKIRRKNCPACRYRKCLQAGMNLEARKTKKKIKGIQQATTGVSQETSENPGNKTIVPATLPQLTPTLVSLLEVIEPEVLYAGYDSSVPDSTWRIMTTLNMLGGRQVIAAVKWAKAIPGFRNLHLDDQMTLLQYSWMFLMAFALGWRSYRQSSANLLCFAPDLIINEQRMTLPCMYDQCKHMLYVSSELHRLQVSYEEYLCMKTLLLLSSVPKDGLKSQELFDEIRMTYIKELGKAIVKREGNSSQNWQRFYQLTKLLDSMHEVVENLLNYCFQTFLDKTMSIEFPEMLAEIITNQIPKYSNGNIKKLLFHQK
SMILES,activation,Potency
O=C(O)/C=C/c1cnc[nH]1,-1.24% (inactive),–
Cc1occc1S,1.93% (inactive),–
O=c1[nH]cnc2ccccc12,-0.984% [at 79.2 µM] (inactive),–
CCN(CC)CCOc1ccc2c(c1)C(=O)c1cc(OCCN(CC)CC)ccc1-2,8.99% (inactive),–
CC(=O)OCCc1ccccc1,-0.259% (inactive),–
CCCCCCCCCCCCC(=O)O,0.104% [at 79.2 µM] (inactive),–
Oc1ccc(Cc2ccccc2)cc1,-6.76% (inactive),–
NC1CCN(c2nc3c(cc2F)c(=O)c(C(=O)O)cn3-c2ccc(F)cc2F)C1 (stereo not drawn),0.51% (inactive),–
O=CNc1ccccc1,-0.753% [at 79.2 µM] (inactive),–
Cc1cccc(Oc2ccccc2)c1,0.0259% (inactive),–
O=C(O)Cc1cc(I)c(Oc2ccc(O)c(I)c2)c(I)c1,–,inactive
O=C(NN1CCCC1)NS(=O)(=O)c1ccc(Cl)cc1,-1.14% (inactive),–
CC(C)(C)c1ccc(OCC2CO2)cc1 (stereo not drawn),-3.18% [at 79.2 µM] (inactive),–
COc1cc(C(C)(C)C)c(O)c(C(C)(C)C)c1,2.41% (inactive),–
Cc1ccccn1,–,inactive
CCOc1ccc(NC(=O)CC(C)=O)cc1,-1.71% (inactive),–
CCCCOC(=O)/C=C\C(=O)OCCCC,3.08% [at 79.2 µM] (inactive),–
O=C1c2cccc(O)c2C(=O)c2c(O)cc(CO)cc21,0.184% (inactive),–
CC(=O)SCc1ccco1,1.09% (inactive),–
CN(C(=O)CCCOc1ccc2[nH]c(=O)ccc2c1)C1CCCCC1,-0.244% (inactive),–
CCN(CC)C(C)CN1c2ccccc2Sc2ccccc21 (stereo not drawn),-0.857% [at 29.2 µM] (inactive),–

# Biological target: Glucocorticoid receptor (Homo sapiens) (UniProt P04150)
# Assay: qHTS assay to identify small molecule antagonists of the glucocorticoid receptor (GR) signaling pathway (AID 720692; active = well fitted inhibition curve with a large enough effect in the signal ratio in the repeat runs, not every such curve was filed as active; the % refers to the signal ratio; also: potency is read from the fitted curve at half-maximal effect)
# Settings: GR-bla HeLa, beta-lactamase FRET ratio, dexamethasone-stimulated, 18 h; series mostly up to 58.5 µM; activity change, negative = inhibition: at the top concentration
# Summary of the method: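 Cells plated, rested 4 h at 37 C/5% CO2; compounds in DMSO pin-transferred; dexamethasone added to 5 nM final; 18 h at 37 C; B/G FRET substrate added, 2 h room temperature; fluorescence measured.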
SMILES,"activity change, negative = inhibition",Potency
O=C(O)/C=C/c1cnc[nH]1,-7.88% (inactive),–
Cc1occc1S,21.8% (inactive),–
O=c1[nH]cnc2ccccc12,-17.3% [at 78.9 µM] (inactive),–
CC(=O)OCCc1ccccc1,0.813% (inactive),–
Cc1cccc(Oc2ccccc2)c1,-11.9% (inactive),–
O=C(O)[C@@H]1[C@H]2C[C@H]3c4[nH]c5ccccc5c4CCN3C[C@@H]2CC[C@@H]1O,-4.87% [at 27 µM] (inactive),–
O=C(O)Cc1cc(I)c(Oc2ccc(O)c(I)c2)c(I)c1,–,9.1 µM (active) and 3.47 µM (active)
O=c1c2ccccc2nnn1CCl,0.721% (inactive),–
O=C(NN1CCCC1)NS(=O)(=O)c1ccc(Cl)cc1,-3.76% (inactive),–
CC(=O)N(O)CCCCCNC(=O)CCC(=O)N(O)CCCCCNC(=O)CCC(=O)N(O)CCCCCN,-2.13% [at 27 µM] (inactive),–
CCN(CC)CCOC(=O)C1(c2ccccc2)CCCC1,-5.63% (inactive),–
COc1cc(C(C)(C)C)c(O)c(C(C)(C)C)c1,-0.284% (inactive),–
Cc1ccccn1,–,inactive
CCOc1ccc(NC(=O)CC(C)=O)cc1,-2.81% (inactive),–
CC(=O)SCc1ccco1,-12.1% (inactive),–
CN(C(=O)CCCOc1ccc2[nH]c(=O)ccc2c1)C1CCCCC1,-19% (inactive),–
O=C(O)Cn1c(C(=O)Nc2nc(-c3ccccc3Cl)cs2)cc2ccccc21,-21.7% (inactive),–
